In PubChem BioAssay AID1259421 (Broad Institute, 2018):
Values joined by “and” are separate entries in the source; they are usually repeats but may differ in a detail not shown here. Identical values can stand only once. Screen size: about 6,400 compounds; about 610 (9.5%) were called active. Cut-off read from the data, not from the text of the source: active = activity change below about -70%; inconclusive = no clear call, values can overlap the other calls; inactive = above that. The sample as a whole holds a higher share of actives than the screen did. Some compounds were tested as several samples or in several runs, with calls that do not always agree.

test: Toxoplasma gondii ME49Luc growth in HeLa cells, luciferase, no IFN-y, primary screen (AID 1259421); details: T. gondii ME49Luc in HeLa, 72 h, stronger effect = lower value, concentration not given here

SMILES | activity change, negative = inhibition
COc1cccc(N2CCN(C3=Nc4c(F)cccc4[C@H](CC(=O)O)N3c3cc(C(F)(F)F)ccc3OC)CC2)c1 | -1.57% (inactive)
C#C[C@]1(O)CCC2C3CCC4=CC(=O)CCC4C3C(=C)CC21CC (stereo partly specified) | 16.2% (inactive)
CC1(CN)Cc2ccccc2C1 | 26% (inactive)
CS(=O)(=O)c1cccc(CNc2nc(Nc3ccc4c(c3)CCC(=O)N4)ncc2C(F)(F)F)c1 | -29.4% (inactive)
O=C(O)/C=C1\CCCc2ccccc2C1O (stereo unspecified) | 14% (inactive) and 4.55% (inactive)
CO[C@H]1C=CO[C@@]2(C)Oc3c(C)c(O)c4c(O)c(c5c(nc6cc(C)ccn65)c4c3C2=O)NC(=O)/C(C)=C\C=C/[C@H](C)[C@H](O)[C@@H](C)C(O)[C@@H](C)[C@H](OC(C)=O)[C@@H]1C (stereo partly specified) | 2.45% (inactive)
O=C(c1ccc(CN2CCOCC2)cc1)N1CCN(C2CC2)CC1 | 10.6% (inactive)
CC[C@@]1(O)C(=O)OCc2c1cc1n(c2=O)Cc2cc3cc(O)ccc3nc2-1 | -73.3% (active) and -92.8% (active)
O=C(O)CN1CCN(CC(=O)O)CCN(CC(=O)O)CCN(CC(=O)O)CC1 | 0.0247% (inactive)
Nc1ncn([C@H]2C[C@H](O)[C@@H](CO)O2)c(=O)n1 | 35.6% (inactive)
NC(Cc1ccccn1)c1ccccc1 (stereo unspecified) | 13% (inactive)
Nc1nc(Cl)nc2c1ncn2C1OC(CO)C(O)C1F (stereo unspecified) | -87.6% (active)
C[C@H](NC(=O)c1sccc1OCc1ccc(Cl)cc1)c1ccccc1 | 28.7% (inactive)
COc1cc2c(cc1OC)Cc1cc(OC)c(OC)cc1Cc1cc(OC)c(OC)cc1C2 | 6.34% (inactive)
O=C(Cc1ccc(-c2ccc(OCCN3CCOCC3)cc2)cn1)NCc1ccccc1 | -55.5% (inactive)
COc1cnc(-n2cnc(C)n2)c2[nH]cc(C(=O)C(=O)N3CCN(C(=O)c4ccccc4)CC3)c12 | 22.1% (inactive)
O=C(Nc1ccc(Cl)cc1)Nc1ccc(Cl)c(C(F)(F)F)c1 | -76.9% (active)
COc1cc(F)c(C(C)C)cc1-c1ccc(C(F)(F)F)cc1CN1C(=O)O[C@H](c2cc(C(F)(F)F)cc(C(F)(F)F)c2)[C@H]1C | 13.2% (inactive)
C=C[C@@](C)(O)CCC1C(=C)CCC2[C@@](C)(CO)CCC[C@]12C (stereo partly specified) | 13.4% (inactive)
O=C(Nc1cccc(Cl)c1)c1ccccn1 | 154% (inactive)
C=CC(C)(C)c1[nH]c2ccccc2c1C1C(=O)C(=O)C(c2c[nH]c3c(CC=C(C)C)cccc23)C(=O)C1=O (stereo unspecified) | 6.09% (inactive)
CC(=O)OCC(=O)[C@H]1CC[C@H]2[C@@H]3CCC4=CC(=O)CC[C@]4(C)[C@H]3CC[C@]12C | -73.9% (active) and -75.9% (active)
O=C(CN1C(=O)c2ccccc2S1(=O)=O)Nc1ccc(O)cc1 | 6.78% (inactive)
Nc1nc2c(ncn2[C@@H]2O[C@@H](CO)[C@@H](O)[C@H]2O)c(=O)[nH]1 | -3.02% (inactive)
CC(=O)Nc1ccc(C(=O)Nc2ccccc2N)cc1 | 31.2% (inactive) and 45.5% (inactive)
CC1(C)SC2C(NC(=O)[C@H](NC(=O)N3CCNC3=O)c3ccccc3)C(=O)N2C1C(=O)O (stereo partly specified) | 33.6% (inactive)

SMILES | activity change, negative = inhibition
CC(C)=CCC/C(C)=C/C=C/C(C)=C/C=C/C(C)=C/C=C/C=C(C)/C=C/C=C(C)/C=C/C=C(\C)CCC=C(C)C | -16.2% (inactive)
CCCCCCCCCCOc1cc2c(=O)c(C(=O)OCC)c[nH]c2cc1OCC | 30.1% (inactive)
COCCOc1ccc(N2CCN(CCn3ncc4c3nc(N)n3nc(-c5ccco5)nc43)CC2)cc1 | -6.85% (inactive)
O=C(NC(Cc1c[nH]c2ccccc12)C(=O)O)c1ccc(Cl)cc1 (stereo unspecified) | 4.2% (inactive)
CCCCCCCCCC(=O)N[C@@H](Cc1c[nH]c2ccccc12)C(=O)N[C@H](CC(N)=O)C(=O)N[C@@H](CC(=O)O)C(=O)N[C@@H]1C(=O)NCC(=O)N[C@@H](CCCN)C(=O)N[C@@H](CC(=O)O)C(=O)N[C@H](C)C(=O)N[C@@H](CC(=O)O)C(=O)NCC(=O)N[C@H](CO)C(=O)N[C@@H]([C@@H](C)CC(=O)O)C(=O)N[C@@H](CC(=O)c2ccccc2N)C(=O)O[C@@H]1C | 5.37% (inactive)
COc1cc([C@@H]2c3cc4c(cc3C(OC3OC5COC(C)OC5C(O)C3O)C3OCC(=O)[C@@H]32)OCO4)cc(OC)c1O (stereo partly specified) | -24.1% (inactive)
O=C(OC1C(OC(=O)c2cccnc2)C(OC(=O)c2cccnc2)C(OC(=O)c2cccnc2)C(OC(=O)c2cccnc2)C1OC(=O)c1cccnc1)c1cccnc1 (stereo unspecified) | -4.81% (inactive) and 13.2% (inactive)
OC1CCC(Nc2ncc3nc(Nc4c(F)cc(F)cc4F)n([C@H]4CCOC4)c3n2)CC1 (stereo partly specified) | -77.1% (active)
COc1ccc([C@@H]2Sc3ccccc3NC(=O)[C@@H]2O)cc1 | 11.7% (inactive)
COc1ccccc1C1(O)CCN(CCCn2c3ccccc3c3ccccc32)CC1 | -73.1% (active) and -52.5% (inactive)
CC[C@H](NC(C)C)[C@H](O)c1ccc(O)c2[nH]c(=O)ccc12 | 3.71% (inactive)
CCCCCCCCc1ccc(CCC(N)(CO)CO)cc1 | -79.3% (active) and -52.1% (inactive)
CCN(CC)CCCCN1c2ccccc2Oc2ccc(Cl)cc21 | -10.3% (inactive) and 12.5% (inactive)
CCCC(=O)O | 16.3% (inactive) and 10.7% (inactive)
CCn1ccnc1CC1COc2ccccc2O1 (stereo unspecified) | 16.5% (inactive) and 6.37% (inactive)
CCCCNC(=O)c1ccc(Cl)cc1O | -69.9% (inactive)
CC[C@@]1(O)C(=O)OCc2c1cc1n(c2=O)Cc2c-1nc1cc(F)c(C)c3c1c2[C@@H](N)CC3 | -89.9% (active)
COC1CC2CCC(C)C(O)(O2)C(=O)C(=O)N2CCCCC2C(=O)OC(C(C)CC2CCC(O)C(OC)C2)CC(=O)C(C)/C=C(\C)C(O)C(OC)C(=O)C(C)CC(C)/C=C/C=C/C=C/1C (stereo unspecified) | 5.34% (inactive) and -8.87% (inactive)
O=c1[nH]c2cc(Cl)c(Cl)cc2[nH]c1=O | -86.2% (active)
NCCCCCc1cnc[nH]1 | 11% (inactive)
CCC(C(N)=O)c1ccccc1 (stereo unspecified) | -4.72% (inactive)
O=S(=O)(NCCNC/C=C/c1ccc(Br)cc1)c1cccc2cnccc12 | 4.5% (inactive) and -8.12% (inactive)
CCOc1ccccc1O[C@H](c1ccccc1)[C@H]1CNCCO1 (racemic) | 8.34% (inactive)
CO[C@@H]1[C@@H](O[C@@H]2O[C@H](C)[C@@H](O[C@H]3C[C@@](C)(O)[C@H](O)[C@H](C)O3)[C@H](N(C)C)[C@H]2O)[C@@H](CC=O)C[C@@H](C)[C@@H](O[C@H]2CC[C@H](N(C)C)[C@@H](C)O2)/C=C/C=C/C[C@H](C)OC(=O)C[C@H]1O | 4.59% (inactive)
CN1C[C@@H]2c3ccccc3Oc3ccc(Cl)cc3[C@H]2C1 | 14.2% (inactive)
